Inconclusive results are not listed. Where a call stands in place of a potency, no number is given. Active and inactive are the calls of the source. Calls follow the shape of the dose curve; as a rule, active = well fitted curve in the direction sought with a large enough effect; inconclusive = small, poorly fitted or top-dose-only effect, or another doubt; inactive = no such curve, though single readings can be large; an effect the other way counts as inactive or inconclusive.
Key:
[1] = molecular target: Aldehyde dehydrogenase, mitochondrial (Homo sapiens) (UniProt P05091); experiment: qHTS for Inhibitors of the Aldehyde Dehydrogenase Family (ALDH2) Primary screen (AID 2061308); also: nearly all actives have a fitted effect of over 55% in size
[2] = molecular target: Retinaldehyde dehydrogenase 3 (Homo sapiens) (UniProt P47895); experiment: qHTS for Inhibitors of the Aldehyde Dehydrogenase Family (ALDH1A3) Primary screen (AID 2061315)

Structure (SMILES) | Potency [1] | Potency [2]
O=C(O)c1ccc(O)c2ncc(-c3n[nH]nc3-c3ccccc3)cc12 | inactive | inactive
Cc1ccc(NC(=O)c2ccncc2NS(=O)(=O)c2ccc(C)cc2)cc1 | inactive | inactive
Clc1cccc(-c2ccc3ncnc(NCc4cccnc4)c3c2)c1 | inactive | inactive
COc1ccc(-c2nnc3n2N=C(c2c(OC)cccc2OC)CS3)c(OC)c1 | inactive | inactive
CCc1cccc(CC)c1OCc1cc(C2Nc3ccccc3C(=O)N2Cc2ccco2)ccc1OC (stereo unspecified) | inactive | inactive
COC(=O)c1ccccc1NC(=O)c1ccccc1OC(F)F | inactive | inactive
O=C(Cn1nc(-c2ccccc2)ccc1=O)NCCc1ccccc1 | inactive | inactive
Cc1cnc(-c2ccccc2C(C)C)nc1NCC1CCN(c2cccnc2)C1 (stereo unspecified) | inactive | inactive
Cc1ccc(-c2cc(C(=O)Nc3ccc(S(N)(=O)=O)cc3)c3ccccc3n2)cc1C | inactive | inactive
O=S(=O)(Nc1nccs1)c1ccc(NCc2ccccc2O)cc1 | inactive | inactive
COc1ccc(-c2nnc3n2N=C(c2ccc(OC)cc2OC)CS3)cc1 | inactive | inactive
COc1cccc(C2=Nn3c(nnc3-c3cccc(OC)c3OC)SC2)c1 | inactive | inactive
O=C(CNC(=O)c1ccc([N+](=O)[O-])cc1)OC(C(=O)Nc1cc(C(F)(F)F)ccc1Cl)c1ccccc1 (stereo unspecified) | inactive | inactive
C(=C/c1cccs1)/c1ccncc1 | inactive | inactive
Cc1cccc(C2N=C(Nc3nc4ccccc4o3)NC3=C2C(=O)CCC3)c1 (stereo unspecified) | inactive | inactive
Cc1cccc(NS(=O)(=O)c2ccc3c(c2)CCC(=O)N3)c1 | inactive | inactive
N#Cc1ccnc(N2C(=O)CC[C@H]2C(=O)N(c2cncc(F)c2)[C@@H](C(=O)NC2CC(F)(F)C2)c2ccccc2Cl)c1 | inactive | inactive
Cc1ccc(NS(=O)(=O)c2cccc(C(=O)Nc3nc(-c4ccccc4)cs3)c2)cc1 | inactive | inactive
Fc1ccccc1-c1nnc2n1N=C(c1ccc(OC(F)F)c(OCC3CC3)c1)CS2 | inactive | inactive
CC(=O)c1ccc(C(=O)Nc2nnc(-c3ccco3)o2)cc1 | inactive | inactive
CC(C)(C)n1cnc2cc(C(=O)N3CCCCC3)ccc21 | inactive | inactive

Structure (SMILES) | Potency [1] | Potency [2]
CCCCN1C(=O)c2ccccc2NC1c1ccc(OC)c(COc2c(C)cc(NC(C)=O)cc2C)c1 (stereo unspecified) | inactive | inactive
O=C1CCc2cc(Cl)c(S(=O)(=O)Nc3ccc(Cl)c(Cl)c3)cc2N1 | inactive | inactive
O=C(NCCc1nc2ccccc2n1CCOc1ccccc1F)C1CCCCC1 | inactive | inactive
CCOc1ccccc1-c1nnc2n1N=C(c1cc(OC)ccc1OC)CS2 | inactive | inactive
CCCCNc1nc(C)nc2c1nc(-c1ccccc1)n2CCN1CCCC1 | inactive | inactive
CC(=O)Nc1sc2c(c1-c1ccc3[nH]ccc3c1)CCNC2 | inactive | inactive
COc1ccc(C2=Nn3c(nnc3-c3ccccc3O)SC2)c(OC)c1 | inactive | inactive
NC(=O)c1c(NC(=O)C2CCCO2)sc2c1CCCC2 (stereo unspecified) | inactive | inactive
CCOC(=O)C1CCN(C(=O)C2(NC(=O)Nc3ccccc3Cl)CCCCC2)CC1 | inactive | inactive
Cc1nc(N2CCOCC2)c2nc(-c3ccccc3)n(CCN(C)C)c2n1 | inactive | inactive
Cc1ccc(-c2nc3ccccc3[nH]2)cc1NC(=O)c1ccc(-c2cccc(Cl)c2)o1 | inactive | inactive
COc1cc(O)c(C(CC(=O)N2CC(C)NC(C)C2)c2ccc3c(c2)OCO3)c(OC)c1 (stereo unspecified) | inactive | inactive
FC(F)(F)c1cccc(N2CCN(C(=S)Nc3cccnc3)CC2)c1 | inactive | inactive
Cc1ccc(NS(=O)(=O)c2ccc3c(c2)CCN(C(=O)C(F)(F)F)C3)cc1C | inactive | inactive
Cc1cn2c(n1)Cc1ccc(Cl)cc1C(c1ccc(N)cc1)=N2 | inactive | inactive
Cn1c2cc(C(=O)O)sc2c2cnn(Cc3ccccc3F)c(=O)c21 | inactive | inactive
CCn1cnc2c(Nc3cccc(Cl)c3)nc(C#N)nc21 | inactive | inactive
Cc1cc2c(s1)c1cnn(Cc3cc(F)ccc3C)c(=O)c1n2C | inactive | inactive
FC(F)(F)c1ccccc1-c1nc(NCc2ccc3c(c2)OCO3)c2ccccc2n1 | inactive | inactive
Cc1cc2c(s1)c1cnn(Cc3c(Cl)cccc3Cl)c(=O)c1n2C | inactive | inactive
CCCn1c(C)nc2c(NCCN3CCOCC3)nc(C)nc21 | inactive | inactive

Structure (SMILES) | Potency [1] | Potency [2]
Cc1ccc(-c2ccc(=O)n(CC(=O)NCCCc3ccccn3)n2)cc1 | inactive | inactive
C/C=C(/C)C(=O)O[C@H]1C=C(CO)C(=O)[C@H](OC(=O)/C(C)=C/CO)[C@H]1C(C)C | inactive | inactive
FC1(F)Oc2ccc(-c3ccc4ncnc(NCc5cccs5)c4c3)cc2O1 | inactive | inactive
Cc1cc(-c2nc(Nc3ccc(F)c(F)c3)c3ccccc3n2)ccn1 | inactive | inactive
Cc1ccc(NS(=O)(=O)c2cc3c(cc2F)NC(=O)CC3)cc1C | inactive | inactive
Cc1cc(C)nc(NC(=S)N2CCN(c3cc(Br)cc(C(F)(F)F)c3)CC2)c1 | inactive | inactive
CC1=CC(=O)C2C(C)(C)CCCC2(C)C12CCC1(COC(=O)C1)O2 (stereo unspecified) | inactive | inactive
CC1=C(C(=O)Nc2ccccc2)C(c2ccccc2Br)N=C(Nc2nc3ccccc3o2)N1 (stereo unspecified) | inactive | inactive
O=C1CCCC2=C1C1(CCCC1)N=C(Nc1nc3ccccc3n1Cc1ccccc1)N2 | inactive | inactive
Cc1cc2c(s1)c1cnn(Cc3cccc(F)c3F)c(=O)c1n2C | inactive | inactive
Cc1ccc(-c2ccc(=O)n(CC(=O)N(C)[C@@H](C)c3ccccc3)n2)cc1 | inactive | inactive
CCOc1ccc(CCNC(=O)C2=C(C)OCCO2)cc1OCC | inactive | inactive
O=C(/C=C/c1ccccc1)Nc1cccc(S(=O)(=O)Nc2ccccc2F)c1 | inactive | inactive
CC(=O)O[C@@]12CO[C@@H]1C[C@H](O)[C@@]1(C)C(=O)[C@H](O)C3=C(C)[C@@H](OC(=O)[C@H](O)[C@@H](NC(=O)OC(C)(C)C)c4ccccc4)C[C@@](O)([C@@H](OC(=O)c4ccccc4)C12)C3(C)C (stereo partly specified) | inactive | inactive
COc1cc(-c2ccc3ncnc(NCc4nc(C)cs4)c3c2)cc(OC)c1OC | inactive | inactive
O=C(Nc1ccc(Br)c(Br)c1)Nc1cccc(-c2ccncc2)n1 | inactive | inactive
COc1ccccc1CNc1ccc(S(=O)(=O)Nc2nccs2)cc1 | inactive | inactive
O=C(Nc1ccc(C(=O)Nc2nccs2)cc1)c1ccc2ccccc2c1 | inactive | inactive
Cc1ccc(-c2cc(C(=O)Nc3ccc(S(C)(=O)=O)cc3)c3ccccc3n2)cc1C | inactive | inactive
O=C(c1ccccc1)N(C(=O)c1ccccc1)c1ncnc2c1C(c1ccccc1)c1c(ccc3ccccc13)O2 (stereo unspecified) | inactive | inactive
CC(C)Oc1cccc(-c2csc(N3CCC(C(N)=O)CC3)n2)c1 | inactive | inactive

Structure (SMILES) | Potency [1] | Potency [2]
O=S(=O)(Nc1nccs1)c1ccc(NCc2cccc(Cl)c2Cl)cc1 | inactive | inactive
Cn1nnnc1Sc1ncnc2scc(-c3ccccc3C#N)c12 | inactive | inactive
COc1cc(O)c(C(CC(=O)N2CCOCC2)c2ccc(OC)c(OC)c2)c(OC)c1 (stereo unspecified) | inactive | inactive
O=S(=O)(c1ccc2c(c1)OCCO2)N1CCN(S(=O)(=O)c2cc(F)c(F)cc2F)CC1 | inactive | inactive
Cc1ccc(OCCn2c(CCNC(=O)c3ccc(F)cc3F)nc3ccccc32)cc1 | inactive | inactive
COc1cccc(C2c3c(ncn(-c4ccccc4Br)c3=N)Oc3ccc4ccccc4c32)c1 (stereo unspecified) | inactive | inactive
Cc1ccccc1C(C(=O)NC1CCCCC1)N(C(=O)Cn1cnc2ccccc21)c1cccc(F)c1 (stereo unspecified) | inactive | inactive
Cn1nnnc1Sc1ncnc2scc(-c3ccc(N)cc3)c12 | inactive | inactive
Cc1ccc(CC(=O)Nc2nc(-c3ccc4c(c3)CCN4C(=O)c3ccccc3C)c(C)s2)cc1C | inactive | inactive
Cc1ccc(S(=O)(=O)Nc2cnccc2C(=O)Nc2nc(-c3cccc(C)c3)cs2)cc1 | inactive | inactive
C[C@H](C/C=C/C(C)(C)O)[C@H]1CC[C@@]2(C)[C@@H]3[C@@H](O[C@@H]4O[C@H](CO)[C@@H](O)[C@H](O)[C@H]4O)C=C4C(CC[C@H](O)C4(C)C)[C@]3(C=O)CC[C@]12C (stereo partly specified) | inactive | inactive
CC[C@H]1OC(=O)[C@](C)(F)C(=O)[C@H](C)[C@@H](O[C@@H]2O[C@H](C)C[C@H](N(C)C)[C@H]2O)[C@](C)(OC)C[C@@H](C)C(=O)[C@@H](C)[C@H]2N(CCCCn3cc(-c4cccc(N)c4)nn3)C(=O)O[C@]12C | inactive | inactive
COc1ccc(N2C[C@]34C=C[C@H](O3)C(C(=O)O)C4C2=O)cc1OC (stereo partly specified) | inactive | inactive
CCOc1cc(F)c(CCNC(=O)c2cc3sccc3n2Cc2ccccc2)cc1OCC | inactive | inactive
CCCCNc1nc(C)nc2c1nc(-c1ccccc1)n2C1CCN(Cc2ccccc2)C1 (stereo unspecified) | inactive | inactive
CC(=O)c1ccc(N2CCN(S(=O)(=O)c3ccc4[nH]c(=O)oc4c3)CC2)cc1 | inactive | inactive
Cn1nnnc1Sc1ncnc2scc(-c3ccc4ccccc4c3)c12 | inactive | inactive
O=C1CCCC2=C1C1(CCSC1)N=C(Nc1nc3ccccc3o1)N2 (stereo unspecified) | inactive | inactive
O=S(=O)(c1ccc(F)cc1)N1CCN(S(=O)(=O)c2ccc3c(c2)OCCO3)CC1 | inactive | inactive
Cc1nc(N2CCOCC2)c2nc(-c3ccccc3)n(CCCN3CCOCC3)c2n1 | inactive | inactive

Source: PubChem BioAssay (NCATS)
